The supplement of paper PMC3334620
Whole data set: some 33,000 sequences, median “E-score (-0.5 to 0.5)” near -0.041, cut for the highest 2% near 0.37. What follows is part of a selection rich in the highest values, with near analogues and random picks from the rest.

Molecular target: T1, Ecm22 (UniProt Q05958)
T1 sequence: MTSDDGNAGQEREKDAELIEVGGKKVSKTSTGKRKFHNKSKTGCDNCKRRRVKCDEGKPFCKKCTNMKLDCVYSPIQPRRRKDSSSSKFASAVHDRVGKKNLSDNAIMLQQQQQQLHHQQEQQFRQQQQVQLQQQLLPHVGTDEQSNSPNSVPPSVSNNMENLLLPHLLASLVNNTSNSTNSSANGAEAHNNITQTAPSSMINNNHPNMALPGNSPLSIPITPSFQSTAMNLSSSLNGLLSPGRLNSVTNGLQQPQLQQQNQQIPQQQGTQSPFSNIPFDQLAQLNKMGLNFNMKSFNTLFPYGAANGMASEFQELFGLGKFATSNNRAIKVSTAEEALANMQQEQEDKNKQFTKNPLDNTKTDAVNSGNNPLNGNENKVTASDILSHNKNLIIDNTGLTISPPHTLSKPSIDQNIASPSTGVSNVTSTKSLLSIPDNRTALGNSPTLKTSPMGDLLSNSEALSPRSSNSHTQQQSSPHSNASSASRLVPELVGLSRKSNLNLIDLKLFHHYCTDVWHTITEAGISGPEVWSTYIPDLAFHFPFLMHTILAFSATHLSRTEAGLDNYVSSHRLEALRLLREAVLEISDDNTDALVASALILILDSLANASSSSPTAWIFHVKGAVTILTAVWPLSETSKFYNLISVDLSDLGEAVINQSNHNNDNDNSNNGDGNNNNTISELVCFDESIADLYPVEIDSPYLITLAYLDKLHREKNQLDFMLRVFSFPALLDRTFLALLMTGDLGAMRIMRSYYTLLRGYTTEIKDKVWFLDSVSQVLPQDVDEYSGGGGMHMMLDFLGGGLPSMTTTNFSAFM
Experiment: PBM E-score (8-mer binding enrichment) (E-score (-0.5 to 0.5)); higher = stronger / more preferred TF binding
Details: protein concentration: 200 nM; construct: GST-full length
Procedure: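 Universal 'all 10-mer' protein binding microarrays (Agilent AMADID 015681) probed with GST-tagged S. cerevisiae TFs (full-length or DBD) made by in vitro transcription/translation (PURExpress), about 100-200 nM. Bound TF was detected with fluorescent anti-GST. Each ungapped 8-mer (which stands for itself and its reverse complement) is scored by the PBM enrichment score (E-score), a modified Wilcoxon-Mann-Whitney statistic from -0.5 to +0.5, computed with the Universal PBM Analysis Suite. Scale: above 0.35 generally sequence-specific binding.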

Sequence | PBM E-score
AGTACAGA | 0.0225
ACAGAAGT | -0.182
AAGCTCGA | 0.0757
AAGCTCGT | 0.38
TCGAACCA | -0.029
CATCGTGC | 0.164
ACGACAAC | 0.366
CACGAATG | 0.052
AGGAGGAT | -0.157
ACTCGTCT | 0.172
CGGGACAC | -0.0319
AACGAGCG | 0.459
AACCGTAT | 0.341
AGTATACA | 0.0981
TAGAACGA | 0.429
AAACACCG | 0.14
CCCGTAGG | -0.158
ATCTACCC | 0.0111
CTCAACAG | -0.193
AAGAGCTG | -0.264
CGGCATCA | 0.0766
ACGAACGG | 0.392
TCGTACAA | 0.49
GGGCCGTA | 0.333
CATACCGC | -0.0365

Sequence | PBM E-score
AGGTATTA | -0.0627
ACGAGCCT | 0.407
CCTAGAAG | -0.187
CCATCTCG | 0.105
ACTAAGGA | 0.1
AACCGCGC | -0.0112
GAGAACGC | 0.117
CGAGTACC | 0.21
GGTTCGGA | -0.1
ATGAGCGG | -0.0285
ACGGAGGA | 0.151
CGGCGTTA | 0.0563
AGACGAGA | 0.166
GGCTCGGA | 0.0976
CGGGTACA | 0.157
CGTTCCAG | 0.418
AGTGCTGG | -0.152
GGTCCACC | -0.214
GCCGTTAA | 0.24
CGTATACC | 0.469
ACGAGGCA | 0.401
ATCGTACC | 0.479
GGGGCAGA | -0.0715
GGGTCGAA | -0.0301
TACGTTCA | 0.276

Sequence | PBM E-score
CCGAGGTC | 0.11
AAATTCTG | -0.0343
AATCGTCT | 0.0505
CCTCGTAG | 0.41
TCTGCTAA | -0.086
CGTTTAGA | 0.446
CAACGAGC | 0.336
ATTAACGA | 0.402
AGGCCCAT | -0.148
AAAGGAGT | -0.131
ATCGTTAC | 0.264
GGCACCGA | -0.0384
ATAACGAA | 0.185
CAAACGGA | 0.202
CCGCCACA | -0.107
AGTTCGTC | 0.207
ACTTCGTG | 0.116
AAAACGAT | 0.257
AGGAGTTG | 0.0179
ATTTCGTC | 0.0861
GAGCGAGA | 0.377
TGAAAAAA | -0.0832
AAACGAAT | 0.453
GGTTACGA | 0.381
ACCGTTTC | 0.187

Sequence | PBM E-score
ACCGAATA | 0.18
CTGTACGC | 0.314
CTCTCGAA | -0.0852
CGGAACAA | 0.168
CGCAGAAG | 0.00639
AGTTCCGA | 0.226
ACGTTCCG | 0.259
CGGGTCGC | 0.187
CACGTATA | 0.386
ACACGACC | 0.186
AGAAATAA | -0.0747
AGAACGGA | 0.0615
ACGAAACG | 0.411
AAATCGTA | 0.393
GAATCGTA | 0.38
GACGTACA | 0.211
TACGACCA | 0.449
GAAACAAA | -0.0214
AGTACTTA | 0.0475
AGGATCCT | 0.134
CGTTCCCC | 0.428
GGTTCCAC | -0.237
AAACTCCG | -0.112
CGTTCAAC | 0.377
ATGGTTAG | -0.0935

Sequence | PBM E-score
CCTAAACA | -0.149
AGGTACGC | 0.217
GAGAGCGC | -0.0803
CAGTCGTC | -0.109
GACGAGTC | 0.115
AAGCCATA | -0.0528
GACGTTCC | 0.141
AAATTGAA | -0.166
GGTACCCA | -0.145
AAGAGTAT | -0.113
CACGACGG | 0.167
CGTAAAAC | 0.367
AGACTTAT | -0.104
CCGAGTAG | 0.0401
ACTTTAGG | -0.0481
AGTACATA | -0.0214
ATGGTTCA | 0.0295
ATAGTGCC | 0.0559
ACGGTAGC | -0.00152
ATGTATAA | 0.0604
GAATCGTC | 0.14
ACCCTCGA | -0.16
GGAAACGA | 0.426
ATCGTGTA | 0.25
GGCGTATA | 0.359

Sequence | PBM E-score
CCTAAAAG | -0.201
CGGTCGGA | 0.0409
ACGCGGTG | -0.00032
GCAAATGA | 0.0372
CGATAAAC | 0.259
GTACGGAC | 0.372
ACACTCCT | -0.163
AATCGTAA | 0.333
TCGTTTCA | 0.396
CTACGACC | 0.413
AGACCAGC | -0.283
ACGAGCGC | 0.327
AGATAGGG | -0.127
GCCACTCA | -0.196
GCTTCCGA | 0.0694
GGTCGTAA | 0.417
CCTAACAC | 0.0728
GACCGCGC | 0.0551
CTCCCTCA | -0.162
GCTCGTCC | -0.109
CGCACGCA | 0.141
CACTGTCG | 0.109
CGTAGTAG | 0.109
AACTTAGA | -0.0444
GGCTGAAA | -0.0667

Sequence | PBM E-score
CGCCCGAA | 0.0388
AAGCGCGT | 0.0575
CTAAGCTC | -0.2
CGTGCGCA | -0.0738
ATTATACG | 0.476
GCGGCTAA | -0.034
CTTACGCC | 0.0486
GTTAGGGA | 0.0493
AGGTCCCC | -0.33
CACGAGTA | 0.157
AGGAACGC | 0.208
GGTACAGA | -0.0866
CATACCCC | -0.0887
CCATTGGA | -0.162
CGTATGAA | 0.415
CGACGACG | 0.127
ACTCGTCA | 0.0424
CCGAACGG | 0.222
GGTCGTAC | 0.482
ACCGGATC | -0.0309
CATCGTGA | 0.108
CACGGTTA | 0.0472
